# How the values were obtained:
# [1] = target: T1, Aspartate--tRNA(Asp/Asn) ligase (Mycobacterium tuberculosis (strain ATCC 25618 / H37Rv)) (UniProt P9WFW3); assay: Assay for Asp RNA synthetase-1 from Mycobacterium tuberculosis; assay type: functional; design: scale not given: direction of the effect not stated beside the values; settings: 30 µM; further: in the data most compounds retested in dose-response had high values
# T1 sequence (whole entry): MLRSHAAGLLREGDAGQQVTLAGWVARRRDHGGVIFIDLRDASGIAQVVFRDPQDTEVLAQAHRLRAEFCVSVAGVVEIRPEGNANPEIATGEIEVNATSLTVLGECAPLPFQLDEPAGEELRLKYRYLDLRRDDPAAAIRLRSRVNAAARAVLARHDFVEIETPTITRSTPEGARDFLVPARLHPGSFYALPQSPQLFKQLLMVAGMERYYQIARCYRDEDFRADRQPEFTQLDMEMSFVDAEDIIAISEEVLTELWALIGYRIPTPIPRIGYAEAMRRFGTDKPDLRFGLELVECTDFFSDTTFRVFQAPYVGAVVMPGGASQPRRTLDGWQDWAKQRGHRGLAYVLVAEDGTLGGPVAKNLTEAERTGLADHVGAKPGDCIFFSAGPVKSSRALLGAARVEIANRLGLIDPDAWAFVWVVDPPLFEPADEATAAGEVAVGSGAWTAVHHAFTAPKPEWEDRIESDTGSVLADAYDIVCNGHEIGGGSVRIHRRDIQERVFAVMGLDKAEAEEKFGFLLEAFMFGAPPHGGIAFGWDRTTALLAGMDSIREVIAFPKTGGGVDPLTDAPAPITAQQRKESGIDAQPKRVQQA
# [2] = target: Shiga toxin 2 (Escherichia coli O157:H7) (UniProt P09385+P09386); assay: E. coli 0.157:H7 Shiga Toxin SOP - stx2 screening assay; assay type: functional; design: scale not given: direction of the effect not stated beside the values; settings: 30 µM
SMILES,Percent Effect [1] [%],Percent Effect [2] [%]
N#Cc1cccnc1NCCNC(=O)N1CCCC(C(F)(F)F)C1 (stereo not drawn),-0.524,-17.9
CC(C(=O)Nc1cccc(N2CCCCC2)c1)n1cncn1 (stereo not drawn),2.19,2.83
CC(C)c1csc(C2CCCN(C(=O)Cn3ccccc3=O)C2)n1 (stereo not drawn),-3.63,-29.5
c1nc2n(n1)CC(NCc1nc(-c3ccsc3)no1)CC2 (stereo not drawn),4.69,10.5
CC(=O)N1CCN(Cn2nc(-c3ccc(F)cc3)oc2=O)CC1,0.698,-18.6
O=c1ccc(-c2ccccc2F)nn1CCN1CCCS1(=O)=O,-1.45,-0.28
CCN(CC)C1CCN(C(=O)NCc2nncn2CC)CC1,-0.573,-26
Cn1ccnc1C(NCc1csc(Br)c1)c1ccccc1 (stereo not drawn),-0.175,-3.96
Cn1cc(CN2CCc3onc(COc4cccnc4)c3C2)cn1,-6.13,-65.9
Cc1ccc(Cl)cc1C(=O)N1CCC2(CC1)c1ccccc1[C@@H](N)[C@@H]2O,-0.814,-5.92
c1cnc(N2CCC3(CC2)CN(CC2CC2)c2ccccc23)nc1,3.62,-25
CCc1ccc(C(=O)N2CCCC(c3noc(CC)n3)C2)o1 (stereo not drawn),-2.33,10.6
Cn1cc(N2CCCC(NCc3cccc4c3OCCCO4)C2)cn1 (stereo not drawn),2.49,22.1
O=C(NCCNCC1CNc2ccnn2C1)c1ccc(F)cc1 (stereo not drawn),-3.94,-25.2
COc1cccc2c1ccn2CC(=O)N[C@@H](CCSC)C(=O)O,6.16,-11.2
CN(C)S(=O)(=O)N1CCC(Oc2ccccn2)CC1,3.02,10.6
NC(=O)NCC1CCCCN1C(=O)c1cccc(C(F)(F)F)c1 (stereo not drawn),2.58,11.1
Cc1cncc(C2CCCN(C(=O)c3c[nH]c(=O)[nH]c3=O)C2)n1 (stereo not drawn),3.87,26.6
O=C(NCc1cccnc1-n1cccn1)C1CC(=O)N(CC2CC2)C1 (stereo not drawn),-2.05,10.1

# — ChEMBL document CHEMBL3988442, “University of Dundee, Small-Polar-MMV Screening Library” (2021)
